High-throughput results as filed in PubChem BioAssay.
Only some compounds are listed: those with a hit (about 2.8% of all), similar ones and a draw of the others.
IP6K1 inhibitor – IP6K1 kinase inhibition | Q92551 | IP6K1 kinase, ADP-Glo luminescence, 2 h; active compounds read low | activity change, % (series mostly up to about 58 µM) | AID 1645851 | actives 0.81% (n = 140,000); in the data active = activity change below about -25%; note: % is set by controls: 0 for no effect and ±100 for the full control effect
Target sequence (Q92551 whole entry, looked up): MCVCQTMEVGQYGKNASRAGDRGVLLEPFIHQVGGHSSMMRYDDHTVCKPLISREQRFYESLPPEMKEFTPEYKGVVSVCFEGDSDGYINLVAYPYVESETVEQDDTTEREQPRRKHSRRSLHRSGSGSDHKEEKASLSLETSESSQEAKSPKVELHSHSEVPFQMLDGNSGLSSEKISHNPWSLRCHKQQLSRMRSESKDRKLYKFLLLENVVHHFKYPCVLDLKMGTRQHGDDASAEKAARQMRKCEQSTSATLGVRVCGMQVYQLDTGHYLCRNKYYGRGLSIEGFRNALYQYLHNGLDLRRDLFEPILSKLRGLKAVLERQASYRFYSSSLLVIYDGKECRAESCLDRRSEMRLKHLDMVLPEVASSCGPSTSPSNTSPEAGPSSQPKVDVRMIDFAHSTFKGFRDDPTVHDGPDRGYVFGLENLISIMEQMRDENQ
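ADP-Glo luminescence measures ADP made by human IP6K1 during a 2 h RT reaction with ATP/IP6 (mix at 1.3 mM/130 uM); top library doses 57.5 and 19.1 uM final.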
KDM5B inh – blocks human KDM5B histone demethylase activity; KDM5B demethylase, FDH-coupled NADH fluorescence (FDH is formaldehyde dehydrogenase); Potency, µM (top dose mostly 57.7 µM), usual class: inhibitors; actives 2.6% (n = 220,000); AID 1347165; active = well fitted inhibition curve with a large enough effect; inconclusive = small, poorly fitted or top-dose-only effect; inactive = no such curve, though single readings can be large or run the other way; note: potency is the fitted concentration of half-maximal effect; 0% is about no effect; nearly all actives have a fitted effect of over 70% in size
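Inhibition is measured as reduced NADH fluorescence generation from FDH coupling to formaldehyde release. Truncated KDM5BΔAP at 200 nM final acts on H3K4me3 peptide (12.5 µM in substrate mix) in pH 7.5 HEPES buffer with Tween-20, 30 min, room temperature.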
An asterisk follows results filed as active; i = inactive; ? = inconclusive; . = not tested or not shown; ! = a repeat was not active.

SMILES	IP6K1 inhibitor	KDM5B inh
CC(NC(=O)c1ccc2c(c1)OCO2)C(=O)N1CCN(c2ccccn2)CC1 (stereo not drawn)	17	32µM*
Cc1ccc(-c2ccc3nnc(CNC(=O)CCC4CCCC4)n3n2)cc1	11	28µM*
COc1cc(Nc2nc(N3CCN(c4ccccc4)CC3)c3nccnc3n2)cc(OC)c1OC	.	i
CC1C=CC(C)N1c1ncnc2c1CN(C1CCNC1)C(=O)CN2C (stereo not drawn)	-1	89µM*
O=C(NCCN1CCOCC1)c1ccc(-c2ccc(N3CCCCCC3)nc2)cc1	-3	28µM*
O=C(NCc1nnc2c(-c3nc(C4CC4)no3)cccn12)c1nccc2ccccc12	45	?
O=C1CC(Cc2ccc(Br)cc2)C(=O)N1c1ccc2ccccc2n1 (stereo not drawn)	.	i
c1coc(-c2nc3ccncc3[nH]2)c1	23	32µM*!
Cn1ccc2c(C(=O)NCCc3cnc[nH]3)nc(-c3cccc(CO)c3)cc21	25	i
CCN(CC)c1ccc(C(=O)NCc2nnc3c(-c4nc(C(C)C)no4)cccn23)cc1	5	i
O[C@]1(c2ccccc2)CCN(Cc2ccncc2)C[C@H]1N1CCCC1	21	6.3µM*
CCOC(=O)N1CC(CN2C(=O)c3c(c(C)nn3-c3ccccc3)C2C2CC2)C1 (stereo not drawn)	3	.
COC(=O)[C@@H]1Cc2ncn(Cc3ccc(Cl)cc3)c2CN1Cc1cccs1	-8	28µM*
CCc1cccc(CC)c1N(COC)C(=O)Cn1cnc2ccccc21	.	i
Cc1ncccc1-c1nc2cc(C(=O)NCC(C)C)ccc2o1	17	.
COc1ccc(CCC(=O)N[C@H]2[C@@H]3CCO[C@@H]3[C@@H]2C2CCCC2)cc1OC	-1	i
COc1ccccc1-c1cc(C(=O)NCc2ccc(C(F)(F)F)cc2)c2cnn(C)c2n1	0	.
C[S+](=O)([O-])CCn1ncc2cc(OCc3cccc(-c4cccc(CO)c4)c3)ccc21	4	?
Cc1ccccc1-n1nc(C)c(CCC(=O)NCC2CC2)c1Oc1cccc(F)c1	1	i
O=C(NCc1cccs1)c1cc(Br)cn2ccnc12	1	40µM*
CC(C)C[C@@H]1N[C@H](C(=O)NC2CCCC2)Cc2c[nH]c3cccc1c23	-8	i
O=C(O)c1cccc(CN2CC(COc3ccccc3)C3(C2)CN(c2ccccc2)C3)c1 (stereo not drawn)	-1	i
CCC(=O)N1CCc2c(sc3ncnc(Nc4ccccc4)c23)C1	-10	?
CCOC(=O)C1=CNc2cc(C)nn2C1(O)C(F)(F)F (stereo not drawn)	.	i
CCCNC(=O)C12CC3CCC(CC(C3)C1)C2	.	i
SMILES	IP6K1 inhibitor	KDM5B inh
CN(C)C(=O)c1ccc(Cl)cc1	.	i
O[C@H]1[C@H](NCc2ccncc2)[C@H]2CO[C@H](O2)[C@@H]1N1CCN(c2ccccc2)CC1	-4	22µM*
CCC(CC)N(CC)C(=O)CC1COc2ccc(C(=O)N(C)C)cc2N1C (stereo not drawn)	11	i
CCOC(=O)C(Cc1cccc(N2CCC(N(c3ccccc3)c3ccccc3)CC2)c1F)OC (stereo not drawn)	-6	.
O=C(NC1CCCC1)NC1CCN(c2nc3ncccc3o2)C1 (stereo not drawn)	10	.
O=C(NCc1nnc2cc(-c3nc(C4CC4)no3)ccn12)c1ccc(F)c(F)c1	23	28µM*
O=C(NCC1Cn2cccc2C(=O)N1Cc1ccccc1)c1ccsc1 (stereo not drawn)	-4	i
O=C(C1CC1)N1CCN(c2nc3ncccc3o2)CC1	2	?
O=C(NCCC1CCCCC1)c1ccc2nccn2c1	-5	28µM*
Cc1cccc(NC(=O)c2oc3c(c2C)-c2[nH]ncc2CC3)c1C	-12	?
CCN(CC)C(=O)c1ccc(-c2nnc3ccc(NC(=O)C4CC4)cn23)cc1	-7	22µM*
COc1ccccc1-n1nc(-c2c(C)nc3scc(CC(=O)NCc4ccccc4)n3c2=O)cc1C	7	25µM*
O=C(Cn1ccn2nc3c(c2c1=O)CCCC3)NCc1ccc(F)cc1	-6	i
CC(=O)N1CCN(Cc2nnc3cc(-c4nc(-c5ccccc5)no4)ccn23)CC1	45	6.3µM*
O=C(NCc1nnc2ccc(-c3ccc(F)cc3)nn12)c1ccc(F)cc1Cl	9	?
COc1ncccc1-c1cc(C(=O)NCC2CCOCC2)c2c(c1)ncn2C	21	?
CN(CC(=O)N[C@H]1[C@H]2CCO[C@H]2[C@@H]1N(C)C)Cc1ccc(F)cc1	23	i
CCNC(=O)NCC1Cn2cccc2CN1C (stereo not drawn)	-2	22µM*
O=C(c1nc2sccn2c1-c1ccccc1)N1CCCCC1	5	.
O=C(NC1CC1)c1ccc(-c2ccc(N3CCCCC3)nc2)cc1	-3	?
Cc1ccc(-c2noc([C@@H]3Cc4nc[nH]c4CN3Cc3ccc(C(=O)O)cc3)n2)cc1	1	35µM*
O=C(NCCc1ccccc1F)c1ccc2nnc(-c3cccc(C(F)(F)F)c3)n2c1	3	.
Cc1cccc(NS(=O)(=O)c2ccc(-c3coc(C)n3)cc2)c1	.	i
COCCn1cnnc1SCc1ccc(C(C)(C)C)cc1	.	i
CC(C)C[C@@H]1N[C@H](C(=O)N2CCOCC2)Cc2cn(Cc3cccnc3)c3cccc1c23	-11	i
SMILES	IP6K1 inhibitor	KDM5B inh
Cn1c2c(c3ccccc31)CN(C(=O)NC1CCCCC1)CC2	3	?
O=C(NCc1cccc(F)c1)c1ccc2nccn2c1	12	.
O=C(O)/C=C/c1ccc(Cl)s1	.	i
O=C(O)CCCC(=O)N1CCN2C(=O)c3cc(-c4ccco4)ccc3NC(=O)[C@@H]2C1	3	40µM*
COc1ccc(CNc2nccc(-c3c(C)nn(C)c3C)n2)cc1OC	13	?
CC(C)(C)CC(=O)NCc1cccnc1Oc1cccc(C(F)(F)F)c1	21	i
CNC(=O)[C@@H]1CN(S(=O)(=O)c2ccc(F)c(C)c2)C[C@H]1C1CCN(C)CC1	-12	22µM*
CCc1ccc(NC(=O)Cn2c(=O)nc(-c3ccccc3F)c3cc(Cl)ccc32)cc1	27	i
CC(C)N1C[C@H](O)C[C@H]1c1nnc2n1CCN(C(=O)Cc1cccc(F)c1)C2	-8	i
COc1cccc(C2CNC(=O)c3nc(-c4ccc(C(=O)N(C)C)o4)[nH]c3C2)c1 (stereo not drawn)	12	28µM*
O=C1CN(Cc2ccc(-c3cnc4c(OCc5ccccc5)nccn34)cc2)CCN1	-8	35µM*
NC(=S)N1CCCN1c1ccccc1	.	i
CN(C)c1ncc2c(n1)C(C)(C(=O)NCC1CC1)CCC2 (stereo not drawn)	29	32µM*
Cc1ccc(-c2ccc3nnc(CNC(=O)CSc4ccncc4)n3n2)cc1	-11	28µM*
